Data from PubChem BioAssay (NCATS).
Results filed as inconclusive are left out. The source made the active and inactive calls. Unless noted, calls follow the shape of the dose curve; as a rule, active = well fitted curve in the direction sought with a large enough effect; inconclusive = small, poorly fitted or top-dose-only effect, or another doubt; inactive = no such curve, though single readings can be large; an effect the other way counts as inactive or inconclusive.

How the values were obtained:
[1] = qHTS to identify inhibitors of the type 1 interferon - major histocompatibility complex class I in skeletal muscle: primary screen against the NCATS Mechanism Interrogation Plate v5.0 (MIPE) Libary (AID 1347411); also: nearly all actives have a fitted effect of over 65% in size; also: potency is read from the fitted curve at half-maximal effect
Summary of the method: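 Immortalized human C25cl48 myoblasts with HiBit knocked into endogenous HLA-B*08:01 were stimulated with 4.0 ng/ml IFN-beta and exposed to compounds (11-point 1:3 titration, top 46 uM final) for 24 hrs at 37 C; HiBiT lytic luminescence measured.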

[2] = biological target: Protein phosphatase 1D (Homo sapiens) (UniProt O15297); experiment: RapidFire Mass Spectrometry qHTS Assay for Modulators of WT P53-Induced Phosphatase 1 (WIP1) (AID 1347424);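 also: amount of dephosphorylated VEPPL-S-QETFS peptide product formed by WIP1; series mostly up to about 63 µM; plate controls were DMSO wells for no effect and GSK830371 inhibitor control at 10 µM for full effect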
Summary of the method: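 WIP1 (10 nM final) was preincubated 1 h at room temperature with compounds in Tris-HCl pH 7.5, 30 mM MgCl2, TCEP, EGTA, BSA; 2 uM VEPPL-pS-QETFS phosphopeptide was added for 5 min, quenched with formic acid, and dephosphorylated product quantified by RapidFire MS.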

[3] = biological target: Protein phosphatase 1D (Homo sapiens) (UniProt O15297); experiment: Rhodamine-PBP qHTS Assay for Modulators of WT P53-Induced Phosphatase 1 (WIP1) (AID 1347425); also: % of control where 0% means no effect
Summary of the method: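 Steps: enzyme with Rh-PBP sensor and compounds, room-temperature incubation of 1 hr, baseline read, addition of VEPPL-pS-QETFS (10 uM final), kinetic fluorescence reads at 525/598 nm. Activity equals final minus baseline signal.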

[4] = Primary qHTS for small molecule stabilizers of the endoplasmic reticulum resident proteome: Secreted ER Calcium Modulated Protein (SERCaMP) assay (AID 1508630); also: potency is read from the fitted curve at half-maximal effect
Summary of the method: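 GLuc-SERCaMP-expressing SH-SY5Y cells, pretreated 16 h with compound, are challenged with thapsigargin to empty ER calcium stores; after 4 h, coelenterazine is added directly to the medium and luminescence is imaged.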

[5] = biological target: Cytochrome P450 2C9 (Homo sapiens) (UniProt P11712); experiment: Cytochrome P450 family 2 subfamily C member 9 (CYP2C9) small molecule antagonists: luciferase biochemical (cell-free) qHTS assay (AID 1645842; active = well fitted curve in the direction sought with a large enough effect in the repeat runs; an effect the other way counts as inactive or inconclusive; also: nearly all actives have a fitted effect of over 55% in size; also: potency is read from the fitted curve at half-maximal effect)
Summary of the method: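 Luminescence, after 20 min with luciferin detection reagent, reflected CYP2C9 turnover during a 1 h NADPH-driven reaction at 37C. Enzyme-substrate mix contained 0.4% bovine serum albumin and was preincubated with compound 10 min at room temperature.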

[6] = qHTS for inhibitors of adenylyl cyclases using a fission yeast platform: a pilot screen against the NCATS LOPAC library (AID 1347410);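 also: plate controls were DMSO vehicle for no effect and DPI positive control for full effect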
Summary of the method: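 S. pombe CHP2027 (AC9-GNAS-PDE4D2) carrying PKA-repressed fbp1-GFP, incubated 18 h at 30C in EMM with LOPAC compounds at up to 57 uM. GFP gain-of-signal read by laser scanning cytometry; DMSO negative control.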

[7] = biological target: Single-stranded DNA cytosine deaminase (Homo sapiens) (UniProt Q9GZX7); experiment: Validation qHTS assay for inhibitors of Activation Induced Cytidine Deaminase (AID): AID signal (AID 1347429); also: potency is read from the fitted curve at half-maximal effect
Summary of the method: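 AID and UDG were combined and compounds added at final up to 114 uM, then DJC20/DJC23 FRET substrate was added for 4 hr at room temperature. NaOH was then added for 30 min before fluorescence was read at 540/590 nm.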

[8] = Primary qHTS for inhibitors of La Crosse Virus (LACV) - induced cell death in SH-SY5Y cells (AID 1508616); also: potency is read from the fitted curve at half-maximal effect
Summary of the method: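 Luminescent ATP readout (ATPLite 1step, 5 min room temperature) measured rescue from LACV-induced death after 6 days of infection at 0.01 MOI; normalized to infected DMSO wells and uninfected DMSO wells.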

[9] = biological target: Calcium and integrin-binding protein 1 (Homo sapiens) (UniProt Q99828); experiment: Validation qHTS for Identification of Calcium Integrin Binding protein 1 (CIB1) Competitor (AID 1508618); also: % is scaled to controls: 0 for no effect and ±100 for the full control effect
Summary of the method: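 In this qHTS validation, the LOPAC set (up to 114 uM) was tested for blocking CIB1 binding to a fluorescein-tagged alphaIIb peptide, with FP detection at 480/540 nm.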

[10] = biological target: Papain (Carica papaya) (UniProt P00784); experiment: Primary qHTS assay for inhibitors of the protease papain (AID 1645873);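 also: papain turnover of Z-FR-AMC read as the AMC fluorescence gain over 10 min; series mostly up to about 50 µM; % is scaled to controls: 0 for no effect and ±100 for the full control effect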
[11] = biological target: Calcium and integrin-binding protein 1 (Homo sapiens) (UniProt Q99828); experiment: Primary qHTS for Identification of Calcium Integrin Binding Protein 1 (CIB1) Competitor (AID 1508620);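 also: GST tagged CIB1 binding a fluorescein labelled alphaIIb integrin peptide tracer; top concentration of the series differs between compounds; % is scaled to controls: 0 for no effect and ±100 for the full control effect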
Summary of the method: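 Fluorescence polarization competition: CIB1-GST (1 uM final) preincubated with compound 15 min at room temperature, then FITC-labeled alphaIIb peptide (100 nM final) added for another 15 min. Polarization read at Ex 480/Em 540.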

[12] = A High-Content qHTS Against Drug Library for the Identification of Small Molecules that Inhibit DYT1 Early Onset Primary Dystonia-Associated Cell Pathology (AID 1645839; calls by dose curve; also: series mostly up to about 46 µM)
Summary of the method: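 Readout: %pathology, the punctate EGFP-TorsinA distribution from imaging, as the primary channel and cell count as the toxicity counterscreen. HEK293 Flp-In cells expressing delE TorsinA were induced with tetracycline and treated with compound for 48 h.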

[13] = Confirmatory qHTS for small molecule stabilizers of the endoplasmic reticulum resident proteome: Secreted ER Calcium Modulated Protein (SERCaMP) assay (AID 1508628);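 also: SH-SY5Y cells given compound 16 h then thapsigargin 100 nM for 4 h; series mostly up to about 76 µM; % is scaled to controls: 0 for no effect and ±100 for the full control effect; nearly all actives have a fitted effect of over 40% in size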
Summary of the method: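 We seeded SH-SY5Y-GLuc-SERCaMP cells, added compounds (three concentrations in the primary run, eleven up to 76.6 uM in confirmation), incubated 16 h, depleted ER calcium with thapsigargin, and read luciferase 4 h later.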

[14] = Cell Viability qHTS for small molecule stabilizers of the endoplasmic reticulum resident proteome (AID 1508629); settings: cell viability counter-screen, 100 nM thapsigargin for final 4 h;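 also: compound exposure about 46 h in total before the viability read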; also: potency is read from the fitted curve at half-maximal effect;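 as to max response: human SH-SY5Y neuroblastoma cells carrying the GLuc-SERCaMP reporter; % is scaled to controls: 0 for no effect and ±100 for the full control effect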
[15] = Counterscreen qHTS for small molecule stabilizers of the endoplasmic reticulum resident proteome: GLuc-NoTag assay (AID 1508627);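 also: SH-SY5Y cells given compound then 100 nM thapsigargin to empty ER calcium; series mostly up to about 76 µM; 0% = thapsigargin alone and -100% = DMSO vehicle control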
Summary of the method: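 SH-SY5Y cells stably expressing constitutively secreted GLuc (no SERCaMP tag) were pre-incubated 5 h, treated with compound for 19 h, then 100 nM thapsigargin for 4 h at 37C; medium GLuc read by coelenterazine luminescence.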

[16] = biological target: Cytochrome P450 2D6 (Homo sapiens) (UniProt P10635); experiment: Cytochrome P450 family 2 subfamily D member 6 (CYP2D6) small molecule antagonists: luciferase biochemical (cell-free) qHTS assay (AID 1645840; active = well fitted curve in the direction sought with a large enough effect in the repeat runs; an effect the other way counts as inactive or inconclusive; also: nearly all actives have a fitted effect of over 55% in size; also: potency is read from the fitted curve at half-maximal effect)
Summary of the method: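 P450-Glo luminescent screen: recombinant CYP2D6 enzyme–proluciferin substrate mix preincubated with compound 10 min at room temperature, then NADPH regeneration added for 1 h at room temperature. Detection reagent added for 20 min; luciferin light read as relative luminescence units.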

Papain (Carica papaya), sequence (P00784 whole entry, looked up): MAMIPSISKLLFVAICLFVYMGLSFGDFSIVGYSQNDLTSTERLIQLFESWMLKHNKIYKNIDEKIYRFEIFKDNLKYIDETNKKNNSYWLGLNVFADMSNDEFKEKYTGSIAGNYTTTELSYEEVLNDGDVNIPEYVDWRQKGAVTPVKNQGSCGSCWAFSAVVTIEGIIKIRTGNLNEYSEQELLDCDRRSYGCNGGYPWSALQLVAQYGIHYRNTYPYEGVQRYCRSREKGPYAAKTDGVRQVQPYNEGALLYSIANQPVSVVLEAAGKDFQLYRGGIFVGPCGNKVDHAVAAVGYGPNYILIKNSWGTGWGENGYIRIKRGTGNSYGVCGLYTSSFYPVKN
Cytochrome P450 2C9 (Homo sapiens), sequence (P11712 whole entry, looked up): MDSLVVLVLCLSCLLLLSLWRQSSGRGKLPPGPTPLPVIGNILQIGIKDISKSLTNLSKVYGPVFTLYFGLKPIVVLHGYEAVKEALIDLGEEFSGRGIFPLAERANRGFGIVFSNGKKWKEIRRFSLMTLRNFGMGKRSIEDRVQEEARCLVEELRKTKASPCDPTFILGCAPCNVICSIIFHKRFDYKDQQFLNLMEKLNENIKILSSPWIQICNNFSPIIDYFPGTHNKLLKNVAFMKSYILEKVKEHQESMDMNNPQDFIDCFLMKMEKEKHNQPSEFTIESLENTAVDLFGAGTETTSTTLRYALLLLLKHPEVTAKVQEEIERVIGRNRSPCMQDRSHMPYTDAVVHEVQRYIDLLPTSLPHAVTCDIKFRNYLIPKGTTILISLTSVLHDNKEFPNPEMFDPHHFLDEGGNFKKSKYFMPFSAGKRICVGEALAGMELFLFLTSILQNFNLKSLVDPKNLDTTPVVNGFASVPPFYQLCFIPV
Single-stranded DNA cytosine deaminase (Homo sapiens), sequence (Q9GZX7 whole entry, looked up): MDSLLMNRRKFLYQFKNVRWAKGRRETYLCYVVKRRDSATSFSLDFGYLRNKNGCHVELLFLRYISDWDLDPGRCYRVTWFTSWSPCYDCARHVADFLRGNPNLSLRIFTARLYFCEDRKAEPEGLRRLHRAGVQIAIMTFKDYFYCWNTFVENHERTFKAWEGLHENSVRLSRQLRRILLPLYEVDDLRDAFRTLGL
Protein phosphatase 1D (Homo sapiens), sequence (O15297 whole entry, looked up): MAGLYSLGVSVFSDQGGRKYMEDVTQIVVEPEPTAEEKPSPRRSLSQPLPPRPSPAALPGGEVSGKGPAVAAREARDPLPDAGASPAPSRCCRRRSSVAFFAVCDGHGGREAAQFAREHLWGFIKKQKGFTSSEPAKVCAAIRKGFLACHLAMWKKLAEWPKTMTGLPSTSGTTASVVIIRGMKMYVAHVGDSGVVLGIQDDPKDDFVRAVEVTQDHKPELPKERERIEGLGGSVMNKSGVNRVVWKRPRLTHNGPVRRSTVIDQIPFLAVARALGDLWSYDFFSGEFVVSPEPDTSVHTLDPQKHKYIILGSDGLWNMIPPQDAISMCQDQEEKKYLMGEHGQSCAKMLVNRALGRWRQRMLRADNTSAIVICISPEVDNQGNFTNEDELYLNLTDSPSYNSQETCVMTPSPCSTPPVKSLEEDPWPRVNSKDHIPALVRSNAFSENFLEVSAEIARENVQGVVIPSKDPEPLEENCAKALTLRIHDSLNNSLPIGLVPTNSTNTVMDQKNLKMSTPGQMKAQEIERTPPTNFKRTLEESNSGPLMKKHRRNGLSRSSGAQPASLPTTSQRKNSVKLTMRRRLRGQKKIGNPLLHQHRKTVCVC
Cytochrome P450 2D6 (Homo sapiens), sequence (P10635 whole entry, looked up): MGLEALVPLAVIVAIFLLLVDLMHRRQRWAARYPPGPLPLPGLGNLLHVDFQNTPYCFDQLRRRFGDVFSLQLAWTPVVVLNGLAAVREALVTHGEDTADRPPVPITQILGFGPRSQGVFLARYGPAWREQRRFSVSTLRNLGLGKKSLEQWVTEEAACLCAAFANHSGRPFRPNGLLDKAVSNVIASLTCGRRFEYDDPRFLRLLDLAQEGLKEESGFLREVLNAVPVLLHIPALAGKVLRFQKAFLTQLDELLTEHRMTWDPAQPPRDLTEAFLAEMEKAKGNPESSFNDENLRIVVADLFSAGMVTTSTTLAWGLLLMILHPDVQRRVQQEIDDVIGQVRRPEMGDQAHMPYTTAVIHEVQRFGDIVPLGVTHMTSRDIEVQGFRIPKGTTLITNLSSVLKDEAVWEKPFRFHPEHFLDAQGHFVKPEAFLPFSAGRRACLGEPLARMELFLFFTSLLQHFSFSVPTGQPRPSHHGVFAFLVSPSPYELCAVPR
Calcium and integrin-binding protein 1 (Homo sapiens), sequence (Q99828 whole entry, looked up): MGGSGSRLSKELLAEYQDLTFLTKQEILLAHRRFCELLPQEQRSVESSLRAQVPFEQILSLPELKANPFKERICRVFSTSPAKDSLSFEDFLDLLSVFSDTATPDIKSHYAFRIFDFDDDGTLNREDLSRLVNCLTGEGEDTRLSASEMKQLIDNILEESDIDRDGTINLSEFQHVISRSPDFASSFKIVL

COc1cccc2c1C(=O)c1c(O)c3c(c(O)c1C2=O)C[C@@](O)(C(=O)CO)C[C@@H]3O[C@H]1C[C@H](N)[C@H](O)[C@H](C)O1
active: Potency [1] 0.829 µM
inactive: Potency [2] | outcome [3] | Potency [4] | Potency [5]

Nc1cc(Cl)c(NC2=NCCN2)c(Cl)c1
inactive: outcome [6] | Potency [7] | Potency [8] | outcome [9] | Potency [4] | Potency [10]

COC(=O)[C@H]1[C@H]2C[C@H]3c4[nH]c5ccccc5c4CCN3C[C@H]2CC[C@@H]1O
inactive: outcome [6] | Potency [7] | Potency [8] | Potency [4] | Potency [10]

CC(=O)OCC(=O)[C@@]12OC(C)(C)O[C@@H]1C[C@H]1[C@@H]3C[C@H](F)C4=CC(=O)C=C[C@]4(C)[C@@]3(F)[C@@H](O)C[C@@]12C
inactive: Potency [1] | Potency [2] | outcome [3] | Potency [8] | Potency [11] | Potency [4] | Potency [12]

C[C@@H]1CN(CCCn2c3ccccc3c3ccccc32)C[C@H](C)N1
active: Potency [14] 31.6 µM
inactive: Potency [2] | outcome [3] | Potency [8] | Potency [11] | Potency [13] | Potency [5]

CCCOC(C(=O)OC1CCN(C)CC1)(c1ccccc1)c1ccccc1
active: Potency [16] 3.47 µM
inactive: Potency [2] | outcome [3] | Potency [8] | Potency [11] | outcome [15] | Potency [5]

CC(C)(Oc1ccc(Cl)cc1)C(=O)O
inactive: Potency [2] | outcome [3] | Potency [8] | Potency [11] | Potency [4]

CN1CCN(CCCN2c3ccccc3Sc3ccc(S(=O)(=O)N(C)C)cc32)CC1
inactive: Potency [2] | outcome [3] | Potency [8] | Potency [11] | max response [14] -9.17%
active: Potency [16] 11 µM

C[C@]12CC[C@@H]3c4ccc(O)cc4CC[C@H]3[C@@H]1CC[C@@H]2O
inactive: outcome [6] | Potency [7] | Potency [8] | Potency [4] | Potency [16] | Potency [5] | Potency [10]

CC(=O)O[C@H]1C[C@@H]2CC[C@@H]3[C@H](CC[C@@]4(C)[C@H]3C[C@H]([N+]3(C)CCCCC3)[C@@H]4OC(C)=O)[C@@]2(C)C[C@@H]1[N+]1(C)CCCCC1
inactive: outcome [6] | outcome [9] | Potency [4] | Potency [10]
active: Potency [7] 7.94 µM

CCCn1c(=O)[nH]c(=O)c2[nH]cnc21
inactive: outcome [6] | Potency [7] | Potency [8] | outcome [9] | Potency [4] | Potency [10]

CN(C)CCCOc1nn(Cc2ccccc2)c2ccccc12
inactive: Potency [2] | outcome [3] | Potency [8] | Potency [11] | Potency [4]

CNCCC=C1c2ccccc2CCc2ccccc21
inactive: outcome [6] | Potency [7] | outcome [9] | Potency [4] | Potency [5] | Potency [10]
active: Potency [16] 4.77 µM

CC(=O)OCC(=O)[C@@]1(OC(C)=O)[C@@H](C)C[C@H]2[C@@H]3C[C@H](F)C4=CC(=O)C=C[C@]4(C)[C@@]3(F)[C@@H](O)C[C@@]21C
inactive: Potency [2] | outcome [3] | Potency [8] | Potency [11] | Potency [4] | Potency [12] | Potency [16]

COc1cc2c(cc1O)CC[C@@H]1[C@@H]2CC[C@]2(C)[C@@H](O)CC[C@@H]12
active: Potency [8] 0.631 µM
inactive: outcome [6] | Potency [7] | outcome [9] | Potency [4] | Potency [10]

CC1=C(C(=O)O)N2C(=O)[C@@H](NC(=O)[C@H](N)c3ccc(O)cc3)[C@H]2SC1
inactive: Potency [2] | outcome [3] | Potency [8] | Potency [11] | Potency [4] | Potency [12]

N[C@@H](Cc1cnc[nH]1)C(=O)O
inactive: outcome [6] | Potency [7] | Potency [8] | outcome [9] | Potency [4] | Potency [10]

CC(C)COC(=O)OCN1C(=O)CN(CCN2CC(=O)N(COC(=O)OCC(C)C)C(=O)C2)CC1=O
inactive: outcome [6] | Potency [7] | Potency [8] | outcome [9] | Potency [4] | Potency [10]

COc1cc(-c2ccc(=O)[nH]n2)ccc1OC(F)F
inactive: Potency [2] | outcome [3] | Potency [8] | Potency [11] | Potency [4] | Potency [12]

CC(C)C[C@H]1C(=O)N2CCC[C@H]2[C@]2(O)O[C@](NC(=O)[C@@H]3C=C4c5cccc6[nH]c(Br)c(c56)C[C@H]4N(C)C3)(C(C)C)C(=O)N12
inactive: outcome [6] | Potency [7] | Potency [8] | outcome [9] | Potency [16]
active: Potency [5] 3.38 µM

CCN1CCN(c2cc3c(cc2F)c(=O)c(C(=O)O)cn3C2CC2)CC1
active: Potency [4] 1.12 µM
inactive: Potency [2] | outcome [3] | Potency [8] | Potency [11] | outcome [15] | Potency [13] | max response [14] 21.1% | Potency [12] | Potency [5]

N[C@H](CO)C(=O)O
inactive: outcome [6] | Potency [7] | outcome [9] | Potency [4] | Potency [16] | Potency [5] | Potency [10]

CC(=O)OCC(=O)[C@@]12N=C(C)O[C@@H]1C[C@H]1[C@@H]3CCC4=CC(=O)C=C[C@]4(C)[C@H]3[C@@H](O)C[C@@]12C
inactive: Potency [1] | Potency [2] | outcome [3] | Potency [8] | Potency [11] | Potency [4] | Potency [12] | Potency [16] | Potency [5]
